Compound activity as filed in PubChem BioAssay.
Beta2AR agonist: agonists of human beta-2 adrenergic receptor inducing internalization | Am2.2-beta2AR cells, FAP receptor internalization, flow cytometry | actives 0.43% (n = 340,000) | P07550 | response, % (concentration not given with the values);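 active = response above a set limit, near 3 SD of response in nonfluorescent compounds, cut at about 42% in these data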
Target sequence (P07550 whole entry, looked up): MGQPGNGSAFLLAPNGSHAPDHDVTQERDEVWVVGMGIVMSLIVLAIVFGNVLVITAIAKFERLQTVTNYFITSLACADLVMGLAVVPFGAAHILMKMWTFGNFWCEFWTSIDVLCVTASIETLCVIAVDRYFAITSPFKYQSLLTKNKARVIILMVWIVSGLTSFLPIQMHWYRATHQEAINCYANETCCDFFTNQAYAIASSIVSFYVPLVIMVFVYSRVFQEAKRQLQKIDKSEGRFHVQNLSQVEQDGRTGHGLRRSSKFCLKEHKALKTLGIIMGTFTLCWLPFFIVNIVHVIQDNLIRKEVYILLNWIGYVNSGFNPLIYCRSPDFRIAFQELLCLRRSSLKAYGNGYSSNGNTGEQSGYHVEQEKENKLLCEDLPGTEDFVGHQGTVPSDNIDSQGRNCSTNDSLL
Exocytosis inh: lytic granule exocytosis inhibition | actives 0.66% (n = 360,000) | TALL-104 LAMP-1 surface exposure, flow cytometry; cells stimulated with thapsigargin and PMA | inhibition, % at 10 µM | AID 651702;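 active = inhibition above about 55%, limit read from the data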
NadD inh: NadD (S. aureus) enzyme inhibition; purified NadD enzyme, colorimetric absorbance read-out; inhibition, % at 20 µM; actives 0.78% (n = 360,000); in the data active = inhibition above about 26%
GRK2 aptamer HTS: inhibitors of human GRK2 displacing RNA aptamer; inhibition of aptamer binding, % at 10 µM; P25098; bead flow cytometry, FAM-aptamer displacement from GRK2; actives 0.59% (n = 330,000);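 active = inhibition of aptamer binding above 40%, roughly 3 SD of noise, on plates passing a quality check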;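 also: median bead fluorescence of bound FAM aptamer so fluorescent compounds give negative values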
PP1 counter: counter-screen for PP5 inhibitors: inhibitors of human PP1-alpha; purified PP1alpha, OMFP fluorescence; AID 2235; actives 0.9% (n = 320,000); inhibition, % at 6.7 µM;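 active = inhibition above the mean inhibition of all tested compounds plus 3 SD, computed separately for each screening campaign, cut at about 15% in these data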
* marks the source's active call; other numbers are inactive results. Only some compounds are listed: those with a hit (about 2.9% of all), similar ones and a draw of the others.

What do the screens show for `Cc1cccc(N2C(=O)NC(=O)/C(=C\C=C\c3ccco3)C2=O)c1`?
Beta2AR agonist: 69*; Exocytosis inh: 28; NadD inh: -1; GRK2 aptamer HTS: 4; PP1 counter: 3

Results for Cc1ccc(N2C(=O)NC(=O)/C(=C/c3ccc(-c4ccc(C(=O)O)c(Cl)c4)o3)C2=O)cc1 ?
Beta2AR agonist: -4; Exocytosis inh: 10; NadD inh: 42*; GRK2 aptamer HTS: 17; PP1 counter: 3

Results for COc1cc(/C=C2\C(=O)NC(=O)N(c3ccccc3)C2=O)c([N+](=O)[O-])cc1OC ?
Beta2AR agonist: 1; Exocytosis inh: 2; NadD inh: -4

How did Cc1ccc(N2C(=O)NC(=O)/C(=C\C=C\c3ccco3)C2=O)cc1 do in these assays?
Beta2AR agonist: 69*; Exocytosis inh: 90*; NadD inh: 1; GRK2 aptamer HTS: 25; PP1 counter: 3

Results for Cc1cc([N+](=O)[O-])c(Cl)cc1NC(=O)C(C)C ?
Beta2AR agonist: -2; Exocytosis inh: 2; NadD inh: 4; GRK2 aptamer HTS: 1; PP1 counter: -7

What do the screens show for `O=c1[nH]c2ccccc2n1C1CCN(CCCC(c2ccc(F)cc2)c2ccc(F)cc2)CC1`?
Beta2AR agonist: 15; Exocytosis inh: 25; NadD inh: 6; GRK2 aptamer HTS: 0; PP1 counter: 7

What do the screens show for `C=C1C(=O)O[C@@H]2C[C@@H](C)[C@@H]3C=CC(=O)[C@@]3(C)[C@@H](OC(=O)CC(=O)O[C@H]3[C@@H]4C(=C)C(=O)O[C@@H]4C[C@@H](C)[C@@H]4C=CC(=O)[C@]43C)[C@H]12`?
Beta2AR agonist: 48*; Exocytosis inh: 8; NadD inh: 17; GRK2 aptamer HTS: 1; PP1 counter: 9

How did O=C(NC1CCCCC1)N1Cc2ccccc2-n2nncc2C1 do in these assays?
Beta2AR agonist: -2; Exocytosis inh: -2; NadD inh: 2

Results for O=C1NC(=S)N(c2ccc(F)cc2)C(=O)/C1=C\c1ccoc1 ?
Beta2AR agonist: 1; Exocytosis inh: -4; NadD inh: 32*

How did CCN1C(=O)/C(=C/c2ccc3c(c2)CCN3CCCCl)C(=O)NC1=S do in these assays?
Beta2AR agonist: 1; Exocytosis inh: -5; NadD inh: 31*; GRK2 aptamer HTS: 4; PP1 counter: 3

How did O=C1NC(=O)C(Sc2ccccc2[N+](=O)[O-])C(=O)N1 do in these assays?
Beta2AR agonist: -6; Exocytosis inh: -8; NadD inh: 3; GRK2 aptamer HTS: 0; PP1 counter: -1

Results for CN1/C(=C\C=Nc2ccccc2)C(C)(C)c2ccccc21 ?
Beta2AR agonist: -18; Exocytosis inh: -1; NadD inh: 0; GRK2 aptamer HTS: 0; PP1 counter: -1

How did O=C1CC=C2C3CC4N(CCC45c4cc(O)c(O)cc4N1C25)CC3=CCBr (centres undefined) do in these assays?
Beta2AR agonist: 8; Exocytosis inh: 7; NadD inh: 92*

What do the screens show for `Cc1ccc(/C=C2\C(=O)NC(=S)N(c3cccc(F)c3)C2=O)o1`?
Beta2AR agonist: 50*; Exocytosis inh: -10; NadD inh: 7; GRK2 aptamer HTS: 15; PP1 counter: 2

Results for CCCC/C(C)=C/[C@@H](NP(=O)(c1ccccc1)c1ccccc1)c1ccccc1 ?
Beta2AR agonist: 3; Exocytosis inh: 0; NadD inh: -4; GRK2 aptamer HTS: 7; PP1 counter: 16*

What do the screens show for `O=C(C(=C1N(Cc2ccc(Cl)nc2)CCN1Cc1ccc(Cl)nc1)[N+](=O)[O-])C(Cl)Cl`?
Beta2AR agonist: -5; Exocytosis inh: 3; NadD inh: -1; GRK2 aptamer HTS: 44*; PP1 counter: -1

What do the screens show for `COC(=O)C1=C(c2ccc(C(C)=O)cc2)C[C@@H]2CC[C@H]1N2C(=O)N1CCCCC1`?
Beta2AR agonist: -3; Exocytosis inh: -2; NadD inh: -1; GRK2 aptamer HTS: 2; PP1 counter: -1

Results for Cc1cc(/C=C2\C(=O)NC(=O)N(c3ccc(Cl)cc3)C2=O)c(C)n1-c1sc2c(c1C#N)CCCC2 ?
Beta2AR agonist: 22; Exocytosis inh: -5; NadD inh: 47*; GRK2 aptamer HTS: 0; PP1 counter: 11

What do the screens show for `CCOc1ccc(N2C(=O)/C(=C/c3ccc(C)o3)C(=O)NC2=S)cc1`?
Beta2AR agonist: 30; Exocytosis inh: -7; NadD inh: 16; GRK2 aptamer HTS: 0; PP1 counter: 4

How did Cc1nc(C)c(C(=O)NN=Cc2ccc(N(CCCl)CCCl)cc2)s1 do in these assays?
Beta2AR agonist: 0; Exocytosis inh: -1; NadD inh: -3

How did Cc1ccsc1/C=C1\C(=O)NC(=S)N(C)C1=O do in these assays?
Beta2AR agonist: 55*; Exocytosis inh: 7; NadD inh: 6; GRK2 aptamer HTS: 1; PP1 counter: -8

What do the screens show for `CCn1nc(-c2ccccc2)nc2c(=O)n(C)c(=O)nc1-2`?
Beta2AR agonist: 69*; Exocytosis inh: 52; NadD inh: -3; GRK2 aptamer HTS: 54*; PP1 counter: 39*

What do the screens show for `C=C1C(=O)OC2CC(C)C3C=CC(=O)C3(C)C(O)C12` (centres undefined)?
Beta2AR agonist: 22; Exocytosis inh: 23; NadD inh: 3

What do the screens show for `CN1C(=O)/C(=C/C=C/c2ccco2)C(=O)NC1=S`?
Beta2AR agonist: 58*; Exocytosis inh: 0; NadD inh: 4; GRK2 aptamer HTS: 2; PP1 counter: 6

How did O=c1[nH]c2ccccc2n1C1CCN(C(c2nnnn2Cc2ccccc2)C2CC2)CC1 (centres undefined) do in these assays?
Exocytosis inh: 0; NadD inh: -4

Results for COC(=O)C1=C(c2ccc(-c3ccccc3)c(F)c2)C[C@@H]2CC[C@H]1N2C(=O)N1CCOCC1 ?
Beta2AR agonist: 3; Exocytosis inh: -1; NadD inh: -6; GRK2 aptamer HTS: 0; PP1 counter: 2

What do the screens show for `CNc1ccc2oc(C[C@H]3O[C@@]4(CC[C@H]3C)O[C@H]([C@H](C)C(=O)c3ccc[nH]3)[C@H](C)C[C@H]4C)nc2c1C(=O)O`?
Beta2AR agonist: 28; Exocytosis inh: 33; NadD inh: 59*; GRK2 aptamer HTS: 0; PP1 counter: 17*

How did C[C@@H]1CN([C@H](C)CO)C(=O)c2c(c3ccccc3n2C)-c2ccccc2CO[C@H]1CN(C)Cc1ccc2c(c1)OCCN2C do in these assays?
Exocytosis inh: 0; NadD inh: 1

What do the screens show for `COC(=O)C1=C(c2cccc(OCc3ccccc3)c2)C[C@@H]2CC[C@H]1N2C(=O)NCc1ccccc1OC`?
Beta2AR agonist: -10; Exocytosis inh: 31; NadD inh: 2; GRK2 aptamer HTS: 3; PP1 counter: 11

Results for O=C1/C(=C\c2ccc(Cl)c(Cl)c2)N2CCC1CC2 ?
Beta2AR agonist: -4; Exocytosis inh: 94*; NadD inh: 6; GRK2 aptamer HTS: 1; PP1 counter: -2
